Measurements taken from PMC5540273 (PLoS ONE, 2017).

Assays:
Conditions in all cases: concentration: 1 μM, replicates: in singlicate; n = 1
PIP5K1A = tested on: PIP5K1A
PIP5K1C = tested on: PIP5K1C
PIP5K2B = tested on: PIP5K2B
PIP5K2C = tested on: T1, PIP5K2C
T1 construct: gene PIP4K2C

PKAC-alpha = tested on: T2, PKAC-alpha
T2 construct: gene PRKACA

PKAC-beta = tested on: T3, PKAC-beta
T3 construct: gene PRKACB

PKMYT1 = tested on: PKMYT1
PKN1 = tested on: PKN1
PKN2 = tested on: PKN2
PLK1 = tested on: PLK1
PLK2 = tested on: PLK2
PLK3 = tested on: PLK3
PLK4 = tested on: PLK4
PRKCD = tested on: PRKCD
PRKCE = tested on: PRKCE
PRKCH = tested on: PRKCH
PRKCI = tested on: PRKCI
PRKCQ = tested on: PRKCQ
PRKD1 = tested on: PRKD1
PRKD2 = tested on: PRKD2
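Also: KINOMEscan kinase panel screen.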

Row | Structure (SMILES) | %Inh (PIP5K1A) [%] | %Inh (PIP5K1C) [%] | %Inh (PIP5K2B) [%] | %Inh (PIP5K2C) [%] | %Inh (PKAC-alpha) [%] | %Inh (PKAC-beta) [%] | %Inh (PKMYT1) [%] | %Inh (PKN1) [%] | %Inh (PKN2) [%] | %Inh (PLK1) [%] | %Inh (PLK2) [%] | %Inh (PLK3) [%] | %Inh (PLK4) [%] | %Inh (PRKCD) [%] | %Inh (PRKCE) [%] | %Inh (PRKCH) [%] | %Inh (PRKCI) [%] | %Inh (PRKCQ) [%] | %Inh (PRKD1) [%] | %Inh (PRKD2) [%]
1 | CN(c1ccc(NC(=O)Nc2cc(C(F)(F)F)ccc2F)cc1)c1ccnc(Nc2ccc(S(N)(=O)=O)cc2)n1 [GW809893] | 10 | 14 | 0 | 94.6 | 18 | 18 | 1 | 0 | 8 | 3 | 54 | 56 | 97.6 | 0 | 0 | 0 | 29 | 9 | 0 | 10
2 | Cc1ccc(S(=O)(=O)Nc2ccc(Nc3nccc(Nc4cccc5[nH]ncc45)n3)cc2)cc1 [GSK581271] | 0 | 31 | 13 | 57 | 0 | 0 | 15 | 22 | 0 | 0 | 0 | 0 | 1 | 0 | 0 | 0 | 7 | 0 | 0 | 0
3 | CCCCc1nn2ncccc2c1-c1ccnc(Nc2ccc(N3CCN(C)CC3)cc2)n1 [GW684941] | 33 | 48 | 5 | 96.7 | 0 | 8 | 0 | 5 | 0 | 0 | 0 | 0 | 74 | 0 | 14 | 0 | 17 | 0 | 63 | 55
4 | O=C(Nc1ccccc1F)NC1CCN(c2ccnc(Nc3ccc(F)cc3)n2)CC1 [GSK1379800] | 1 | 47 | 12 | 23 | 0 | 0 | 7 | 0 | 0 | 0 | 0 | 0 | 0 | 0 | 2 | 0 | 18 | 0 | 0 | 2
5 | CSc1cccc2c(-c3ccncn3)c(-c3ccc(F)cc3)nn12 [GW514786] | 0 | 47 | 8 | 8 | 14 | 36 | 6 | 0 | 0 | 7 | 40 | 0 | 2 | 0 | 11 | 6 | 5 | 19 | 0 | 2
6 | Cn1cc(-c2ccc3c(c2)CCN3C(=O)Cc2cccc(F)c2)c2c(N)ncnc21 [GSK2603358] | 0 | 56 | 0 | 38 | 0 | 0 | 0 | 0 | 0 | 0 | 0 | 6 | 0 | 0 | 14 | 24 | 30 | 0 | 0 | 0
7 | COc1cccc(C(=O)Nc2cccc(Oc3ccc4nc(NC(=O)C5CC5)cn4n3)c2)c1 | 0 | 10 | 0 | 28 | 6 | 47 | 0 | 0 | 4 | 0 | 0 | 14 | 5 | 25 | 0 | 0 | 40 | 0 | 0 | 44
8 | COc1ccc(CNC(=O)NC2CCN(c3ccnc(Nc4ccc(F)cc4)n3)CC2)cc1 [GSK1379788] | 5 | 57 | 4 | 9 | 0 | 0 | 0 | 0 | 0 | 0 | 0 | 0 | 0 | 0 | 0 | 0 | 0 | 0 | 5 | 6
9 | COc1cc(Nc2nccc(-c3c(-c4cccc(NC(=O)c5c(F)cccc5F)c4)nn4ccccc34)n2)cc(OC)c1OC [GSK323521] | 0 | 45 | 23 | 27 | 0 | 6 | 4 | 12 | 6 | 2 | 0 | 0 | 6 | 31 | 17 | 22 | 27 | 15 | 8 | 7
10 | CCS(=O)(=O)c1ccc(OC)c(Nc2nccc(-c3c(-c4cccc(NC(=O)c5c(F)cccc5F)c4)nn4ncccc34)n2)c1 [GSK326180] | 0 | 8 | 0 | 40 | 0 | 0 | 0 | 0 | 0 | 0 | 0 | 5 | 16 | 0 | 12 | 18 | 16 | 27 | 0 | 9
11 | Cl.Cl.NCC(C(=O)Nc1cc(Br)c(-c2ccnc3[nH]ccc23)s1)c1ccccc1 (stereo not shown) [GSK1269851] | 55 | 38 | 74 | 1 | 97.2 | 93.6 | 0 | 100 | 15 | 0 | 16 | 2 | 0 | 70 | 58 | 63 | 26 | 73 | 0 | 0
12 | CC(=O)N1CCN(c2ccc(Nc3nccc(-c4sc(C(C)C)nc4-c4cccc(NS(=O)(=O)c5cccc(Cl)c5)c4)n3)cn2)CC1 [GSK1660437] | 0 | 15 | 15 | 66 | 0 | 6 | 0 | 57 | 12 | 0 | 5 | 0 | 99.8 | 1 | 0 | 19 | 13 | 13 | 89 | 95.3
13 | FC(F)(F)c1ccc(/C=C/c2cncnc2Nc2ccc3[nH]c(Cc4ccccc4)nc3c2)cc1 [GW709199] | 32 | 30 | 0 | 38 | 0 | 29 | 25 | 0 | 12 | 0 | 0 | 0 | 0 | 25 | 0 | 0 | 55 | 0 | 0 | 3
14 | Cc1cccc(Nc2nc(N[C@H]3CCNC3)ncc2C(N)=O)c1.Cl [GSK2197149] | 47 | 76 | 65 | 0 | 19 | 0 | 0 | 3 | 14 | 0 | 1 | 0 | 0 | 58 | 86 | 41 | 0 | 41 | 49 | 55
15 | COc1cccc(-c2ccc3c(NC(=O)C4CC4)n[nH]c3n2)c1 [SB-710903] | 58 | 65 | 20 | 64 | 0 | 0 | 8 | 0 | 0 | 0 | 0 | 0 | 6 | 0 | 23 | 10 | 11 | 0 | 0 | 0
16 | COCCOCCOc1cc2ncc3c4ccc(C#N)cc4[nH]c3c2cc1OC | 36 | 63 | 74 | 60 | 0 | 0 | 28 | 17 | 63 | 0 | 0 | 0 | 13 | 0 | 11 | 0 | 33 | 35 | 0 | 0
17 | Nc1ncnc2c1nc(-c1ccccc1)n2-c1ccccc1 [SKF-97293] | 13 | 0 | 19 | 0 | 7 | 17 | 18 | 20 | 4 | 68 | 38 | 16 | 26 | 14 | 35 | 9 | 13 | 0 | 5 | 0
18 | NCCCC(NC(=O)c1cc(Br)c(-c2ccnc3[nH]ccc23)s1)c1ccccc1.O=C(O)C(F)(F)F.O=C(O)C(F)(F)F (stereo not shown) [GSK1287544] | 72 | 42 | 60 | 28 | 99.4 | 99.2 | 0 | 18 | 58 | 0 | 14 | 0 | 0 | 95.6 | 92.5 | 94.7 | 31 | 75 | 29 | 36
19 | Cl.Cl.NCC(NCc1ccc(-c2ccnc3[nH]ccc23)s1)c1ccccc1 (stereo not shown) [GSK1321565] | 71 | 63 | 45 | 39 | 97.9 | 94.9 | 0 | 30 | 64 | 0 | 5 | 0 | 49 | 91.1 | 84 | 85 | 0 | 55 | 0 | 21
20 | COc1ccc(Nc2nccc(N3CCC(NC(=O)Nc4cccc(OC)c4)C3)n2)cc1 (stereo not shown) [GSK1379742] | 0 | 44 | 14 | 16 | 1 | 0 | 0 | 0 | 0 | 5 | 0 | 0 | 0 | 1 | 0 | 5 | 0 | 0 | 3 | 0
